# Measured values reported in the supplement of paper PMC13380429.
# Values without a mark were called inactive.
# Tested on: Vero E6 infected with SARS-CoV-2
# Test: inhibition of SARS-CoV-2 cytopathic effect; higher = more antiviral protection, active = above 15
# Settings: 48 h
Compound,inhibition of SARS-CoV-2 cytopathic effect (1 nM) [%],inhibition of SARS-CoV-2 cytopathic effect (8.33 nM) [%],inhibition of SARS-CoV-2 cytopathic effect (100 nM) [%],inhibition of SARS-CoV-2 cytopathic effect (833.33 nM) [%],inhibition of SARS-CoV-2 cytopathic effect (10000 nM)
Nc1cc(C(Cl)=C(Cl)Cl)c(S(N)(=O)=O)cc1S(N)(=O)=O [clorsulon],-0.52,2.04,2.84,-0.01,-2.69%
COc1cc(C(=O)OCCCN2CCCN(CCCOC(=O)c3cc(OC)c(OC)c(OC)c3)CC2)cc(OC)c1OC [dilazep],0.92,1.04,-0.17,-1.09,4.8%
COC(=O)[C@H](CC(C)C)NC(=O)[C@@H](N)CC(C)C [leucylleucine-methyl-ester],-2.04,0.78,-1.7,-0.61,-0.55%
Clc1cccc(Cl)c1NC1=NCCN1 [clonidine],-0.43,-2.8,-3.01,0.52,-5.58%
Clc1ccc(C(Cn2ccnc2)OCc2csc3c(Cl)cccc23)c(Cl)c1 (stereo not given) [sertaconazole],0.24,1.06,-0.32,1.68,-2.97%
CC(=O)OCC(=O)[C@@]1(O)CC[C@H]2[C@@H]3CCC4=CC(=O)CC[C@]4(C)[C@H]3C(=O)C[C@@]21C [cortisone-acetate],-0.91,-1.31,-1.03,0.49,0.27%
CNC(=O)[C@H]1O[C@@H](n2cnc3c(NCc4cccc(I)c4)nc(Cl)nc32)[C@H](O)[C@@H]1O,2.28,3.03,4.18,2.83,0.99%
CC(C)(S)C(=O)N[C@@H](CS)C(=O)O [bucillamine],0.66,4.25,5.04,3.9,-4%
O=C(O)C(Cl)Cl [dichloroacetate],4.14,1.34,2.35,0.22,2.63%
NCC(O)c1ccc(O)cc1 (stereo not given) [octopamine],-3.66,-1.96,-2.91,-4.12,0.96%
CCCCCC(=O)O[C@]1(C(C)=O)CC[C@H]2[C@@H]3CCC4=CC(=O)CC[C@]4(C)[C@H]3CC[C@@]21C [17-hydroxyprogesterone-caproate],-1.12,1.14,1.12,1.58,5.84%
CC(N)Cc1c[nH]c2ccc(OCc3cccs3)cc12 (stereo not given),0.71,-0.24,0.67,-1.65,-3.56%
N#Cc1cccc(C(=O)Nc2cc(-c3ccccc3)nn2-c2ccccc2)c1,1.77,4.71,3.47,3.43,1.98%
O=C(O)CCC(=O)c1ccc(-c2ccccc2)cc1 [fenbufen],-1.6,2.58,-0.25,-2.57,-2.49%
O=C(O)CCNC(=O)c1ccccc1 [betamipron],-2.23,-0.21,0.07,-1.91,-2.18%
CN1CCC[C@@H]1Cc1c[nH]c2ccc(CCS(=O)(=O)c3ccccc3)cc12 [eletriptan],-0.44,1.24,2.14,-1.16,-2.89%
NC(N)=Nc1nc(CSCCN/C=N/S(=O)(=O)c2ccc(Br)cc2)cs1 [ebrotidine],-0.49,1.21,5.48,-0.19,-2.58%

Compound,inhibition of SARS-CoV-2 cytopathic effect (1 nM) [%],inhibition of SARS-CoV-2 cytopathic effect (8.33 nM) [%],inhibition of SARS-CoV-2 cytopathic effect (100 nM) [%],inhibition of SARS-CoV-2 cytopathic effect (833.33 nM) [%],inhibition of SARS-CoV-2 cytopathic effect (10000 nM)
CC(=O)O[C@]1(C(C)=O)CC[C@H]2[C@@H]3C=C(C)C4=CC(=O)CC[C@]4(C)[C@H]3CC[C@@]21C [megestrol-acetate],-0.56,-0.6,-1.59,-0.54,0.33%
COC1=C[C@@H]2[C@@H]3Cc4ccc(OC)c(O)c4[C@]2(CCN3C)CC1=O [sinomenine],-1.85,0.19,-1.8,2.51,0.68%
c1cncc(CN2CCC(n3ncc4c(N5CCOCC5)nc(-c5ccc6[nH]ccc6c5)nc43)CC2)c1,1.62,0.29,2.14,12.2,17.7% (active)
C[C@H](NC[C@H](O)CP(=O)(O)CC1CCCCC1)c1ccc(Cl)c(Cl)c1,0.9,-0.56,-1.52,0.84,0.91%
CC(C)(C)NCc1cc(Nc2ccnc3cc(Cl)ccc23)c2c(c1O)CCCC2 [naphthoquine-phosphate],-1.58,-2.22,-0.22,-0.36,-5.14%
CC(C(=O)O)c1ccc2c(c1)Cc1cccnc1O2 (stereo not given) [pranoprofen],-0.06,4.49,2.65,1.95,-1.17%
O=C1N[C@@H]2[C@@H](O)[C@@H](O)[C@H](O)[C@@H](CO)N2C1=O [kifunensine],0.31,1.46,3.44,4.14,14.9%
C[C@H]1C[C@H]2[C@@H]3CCC4=CC(=O)C=C[C@]4(C)[C@@]3(F)[C@@H](O)C[C@]2(C)[C@@]1(O)C(=O)CO [betamethasone],0.395,-1.08,2.04,1.69,-0.195%
C[C@H](NC(=O)Cc1cc(F)cc(F)c1)C(=O)N[C@@H]1C(=O)N(C)c2ccccc2-c2ccccc21,-2.68,-3.21,-6.27,-7.86,-8.97%
CO[C@@]1(NC(=O)C2SC(=C(C(N)=O)C(=O)O)S2)C(=O)N2C(C(=O)O)=C(CSc3nnnn3C)CS[C@@H]21 (stereo not given in full) [cefotetan],0.97,1.11,2.32,-0.94,0.24%
N=C(N)NC(=N)NCCc1ccccc1 [phenformin],-3.22,0.38,-2.7,-2.58,-5.63%
Cc1cc(F)c(Nc2ncnc3cc(OCc4ccccc4)ccc23)cc1O,-3.67,-0.24,-1.17,-2.03,-1.32%
CC(=O)NCC(=O)N1[C@@H]2CC[C@H]1c1ccc(Nc3ncc(C(F)(F)F)c(NC4CCC4)n3)cc12,-2.51,-1.15,-2.99,-4.63,-15.4%
C#CC1(OCC(O)CN2CCN(c3cccc(C(F)(F)F)c3)CC2)CCCCC1 (stereo not given) [terciprazine],0.45,-1.84,-0.67,3.5,-3.3%
COc1ccc(NC(=O)c2ccc(-c3ccc(-c4noc(C)n4)cc3C)cc2)cc1N1CCN(C)CC1,4.92,6.46,0.49,-1.73,36.7% (active)
O=C(O)Cc1ccc2c(c1)C(=O)c1ccccc1CO2 [isoxepac],-4.41,-3.03,-6.78,-4.01,0.02%
O=C1CC[C@@]2(O)[C@H]3Cc4ccc(O)c5c4[C@@]2(CCN3CC2CC2)[C@H]1O5,4.81,3.83,1.26,-1.24,0.01%
